{"source": "PubChem BioAssay AID2315", "about": "(National Center for Advancing Translational Sciences (NCATS), 2010)", "note": "Among all 290,000 compounds or so, about 27,000 (9.3%) were called active. The entries come from a sample that favours actives as a whole. Unmarked numbers belong to inactive results. No stated cut-off is given here; in the data, active means inhibition mostly above about 28% (no sharp cut-off); inactive means mostly below about 43%.", "data": [{"test": "A qHTS for Small Molecule Inhibitors of Shiga Toxin; further: 0% is about no effect", "details": "Vero cells, Shiga toxin protein synthesis inhibition reporter; at 38.7 µM, stronger effect = higher value", "values": [{"smiles": "CCN(CC)CCN1C(=O)C(=O)/C(=C(/O)c2cnn(-c3ccccc3)c2C)C1c1cccs1", "note": "(stereo not drawn)", "inhibition": "79.5% (active)"}, {"smiles": "CC(=O)Nc1ccc(S(=O)(=O)N2CCC(C(=O)NC3CC3)CC2)cc1", "inhibition": "-3.15%"}, {"smiles": "Cc1cccc(NC(=O)c2nnn(-c3cccc(C(F)(F)F)c3)c2N)c1", "inhibition": "31.4%"}, {"smiles": "CC(=O)Oc1ccc2c(=O)oc(-c3ccc([N+](=O)[O-])cc3)nc2c1", "inhibition": "-6.54%"}, {"smiles": "CC(NC(=O)COC(=O)c1ccc2c(c1)OCO2)c1ccccc1", "note": "(stereo not drawn)", "inhibition": "17.4%"}, {"smiles": "Cc1ccc(C)c(C(=O)N2CCC(n3nccc3NC(=O)C3CC3)CC2)c1", "inhibition": "-24.8%"}, {"smiles": "COc1ccc(OC)c(Nc2nc(-c3ccc(O)c(O)c3)cs2)c1", "inhibition": "7.27%"}, {"smiles": "O=C(NC(=O)c1cc(OCC(F)(F)F)ccc1OCC(F)(F)F)Nc1ccccc1", "inhibition": "27.7%"}, {"smiles": "CCOC(=O)c1c(C)[nH]c(C(=O)COc2ccc3c(c2)OCO3)c1C", "inhibition": "17.2%"}, {"smiles": "Cc1cccc(NC(=O)Nc2cccc(Oc3c(F)c(F)c(F)c(F)c3F)c2)c1", "inhibition": "-0.582%"}, {"smiles": "Cc1cc(NC(=O)CCC(=O)N(CC(=O)NCC2CCCO2)c2ccccc2)no1", "note": "(stereo not drawn)", "inhibition": "-9.61%"}, {"smiles": "CN(c1cccc(NC(=O)Nc2ccc(Cl)cc2)c1)S(C)(=O)=O", "inhibition": "66.3% (active)"}, {"smiles": "CS(=O)(=O)N(CC(=O)N1CCN(Cc2ccccc2)CC1)c1ccc2c(c1)OCCO2", "inhibition": "-18.5%"}, {"smiles": "Cc1ccc2nc(SCC(=O)NC3CCCC3)[nH]c2c1", "inhibition": "-2.14%"}, {"smiles": "COc1cccc(/C=C2/SC(=S)N(CC(=O)NC3C=CS(=O)(=O)C3)C2=O)c1", "note": "(stereo not drawn)", "inhibition": "16.1%"}, {"smiles": "COc1cccc(CNS(=O)(=O)c2ccc3c(c2)CC(C)N3C(=O)C2CCC2)c1", "note": "(stereo not drawn)", "inhibition": "-3.12%"}, {"smiles": "COCCNC(=O)C1CCN(C(=O)C2CC(=O)N(c3ccc(C)cc3)C2)CC1", "note": "(stereo not drawn)", "inhibition": "-14.7%"}, {"smiles": "O=C(c1ccccc1)c1ccc(OCC(O)CN2CCCC2)cc1", "note": "(stereo not drawn)", "inhibition": "2.19%"}, {"smiles": "Cc1ccccc1-c1nc(C#N)c(NCc2ccco2)o1", "inhibition": "71.9%"}, {"smiles": "CCc1ccc(OCC(=O)NCC(c2ccc(Cl)cc2)N2CCCCC2)cc1", "note": "(stereo not drawn)", "inhibition": "-3.91%"}, {"smiles": "CCOc1cc(/C=C(\\C#N)c2nc(-c3cccs3)c(NC(C)=O)s2)ccc1O", "inhibition": "-0.261%"}, {"smiles": "CCN(CC)c1ccc(/C=N/NC(=O)c2cnccn2)c(O)c1", "inhibition": "62.2% (active)"}, {"smiles": "O=C1N=C(N2CCCC2)S/C1=C\\c1cccc(Br)c1", "inhibition": "34.8%"}, {"smiles": "CCOC(=O)C1(Cc2cccc(OC)c2)CCCN(C(=O)CCSC)C1", "note": "(stereo not drawn)", "inhibition": "81.2% (active)"}, {"smiles": "CCN(CC)CCN(C(=O)c1ccc(S(=O)(=O)N2CCOCC2)cc1)c1nc2cc3c(cc2s1)OCCO3", "inhibition": "44.5% (active)"}, {"smiles": "N=c1oc2ccccc2cc1C(=O)NCc1ccccc1", "inhibition": "52.2% (active)"}, {"smiles": "COc1ccc(C=C(C#N)C#N)c(CSc2ccccn2)c1", "inhibition": "-2.53%"}, {"smiles": "O=C1CCCCN1CCCC(=O)N1CCCC(Nc2ccc(F)cc2)C1", "note": "(stereo not drawn)", "inhibition": "7.4%"}, {"smiles": "O=C(NCCCN1CCOCC1)c1cc2c(s1)CCC2", "inhibition": "33%"}, {"smiles": "O=C(NCc1ccccc1)C(c1ccccc1)N(C(=O)c1csnn1)c1ccc(F)cc1", "note": "(stereo not drawn)", "inhibition": "-3.73%"}, {"smiles": "Nc1ccc(SCCN2C(=O)c3ccccc3C2=O)cc1", "inhibition": "85% (active)"}, {"smiles": "Cc1ccc(-c2cc(C(=O)N3CCC4(CC3)OCCO4)no2)cc1", "inhibition": "58.1% (active)"}, {"smiles": "COc1ccc(C(=O)/C=C/Nc2ccccn2)cc1", "inhibition": "-2.27%"}, {"smiles": "Cc1ccc2ccc3c(c2n1)NS(=O)(=O)c1ccccc1-3", "inhibition": "-4.77%"}, {"smiles": "CC(=O)N[C@@H](C)C(=O)N1CCC(n2nccc2NC(=O)CCCc2ccccc2)CC1", "inhibition": "57.5% (active)"}, {"smiles": "CC(C)COC(=O)c1ccc(NC(=O)C2C3C=CC(C3)C2C(=O)O)cc1", "note": "(stereo not drawn)", "inhibition": "77.2% (active)"}, {"smiles": "COc1ccc(NC(=O)C2=CC(c3ccc(OC)c(OC)c3)=NS(=O)(=O)N2C)cc1", "inhibition": "7.8%"}, {"smiles": "Cc1nn(CC(=O)Nc2ccc3c(c2)nc(CN2CCCCC2)n3C)c(=O)c2ccccc12", "inhibition": "-8.7%"}, {"smiles": "CCS(=O)(=O)Nc1ccc(C2=NN(C(C)=O)C(c3cccs3)C2)cc1", "note": "(stereo not drawn)", "inhibition": "12.4%"}, {"smiles": "Oc1ccc(/C=N/Nc2ccc(C(F)(F)F)cn2)cc1O", "inhibition": "108% (active)"}, {"smiles": "CCOC(=O)C1(Cc2ccccc2C)CCCN(C(=O)CCc2c(C)noc2C)C1", "note": "(stereo not drawn)", "inhibition": "15.6%"}, {"smiles": "O=C1CCC/C(=N\\NC(=O)NC2CCCCC2)C1", "inhibition": "-0.774%"}, {"smiles": "COc1ccc(N(Cc2cc3ccc(C)cc3[nH]c2=O)S(=O)(=O)c2ccccc2)cc1", "inhibition": "-1.62%"}, {"smiles": "CC(C)C(=O)Nc1ccc2c(c1)oc1ccccc12", "inhibition": "105% (active)"}, {"smiles": "Cc1ccc(Cn2ncc3c4sc(C)cc4n(C)c3c2=O)c(C)c1", "inhibition": "-2.93%"}, {"smiles": "COc1cc(/C=N/Nc2nn3cnnc3c3ccccc23)cc(OC)c1OC", "inhibition": "18.6%"}, {"smiles": "CC(=O)[C@@]12O[C@@H]1C[C@H]1[C@@H]3CC[C@H]4C[C@@H](O)CC[C@]4(C)[C@H]3CC[C@@]12C", "inhibition": "33.3%"}, {"smiles": "Cc1nn(CCOc2ccccc2)c(=O)n1-c1ccccc1F", "inhibition": "72.3% (active)"}, {"smiles": "COc1ccc(C(C(=O)NC(C)(C)C)N(Cc2ccc(F)cc2)C(=O)CCC(=O)Nc2cc(C)on2)cc1", "note": "(stereo not drawn)", "inhibition": "-4.11%"}, {"smiles": "CC(CC(=O)O)C(=O)c1ccc(Cl)c([N+](=O)[O-])c1", "note": "(stereo not drawn)", "inhibition": "-9.51%"}, {"smiles": "COc1nc(NCc2ccc(Cl)cc2)nc(OC)n1", "inhibition": "45.3%"}, {"smiles": "NC(=O)c1ccc(NC(=O)COC(=O)c2c3c(nc4ccccc24)/C(=C\\c2ccc4c(c2)OCO4)CCC3)cc1", "inhibition": "59.8% (active)"}, {"smiles": "COc1ccc(-c2cc(=O)oc3cc(OCC(=O)N[C@@H](Cc4c[nH]c5ccccc45)C(=O)O)ccc23)cc1", "inhibition": "1.78%"}, {"smiles": "Cc1nn(CC(=O)Nc2ccc3c(c2)OCO3)c(C)c1[N+](=O)[O-]", "inhibition": "-8.73%"}, {"smiles": "Cc1cc(=O)[nH]c(Nc2cccc(Br)c2)n1", "inhibition": "-10.8%"}, {"smiles": "CN(CC1CCCO1)S(=O)(=O)c1ccc(C(=O)Nc2ccc(F)cc2)cc1", "note": "(stereo not drawn)", "inhibition": "11.9%"}, {"smiles": "COc1ccc(C(=O)NC2CCN(C(=S)NCCc3ccccc3)CC2)cc1", "inhibition": "2.57%"}, {"smiles": "COc1ccc(-n2c(-c3ccc(OC)c(OC)c3)n[nH]c2=S)cc1", "inhibition": "-6.08%"}, {"smiles": "COc1ccc(NC(=O)C2CCCN(S(=O)(=O)c3cccc4cccnc34)C2)cc1", "note": "(stereo not drawn)", "inhibition": "-1.64%"}, {"smiles": "O=[N+]([O-])c1cc(C(F)(F)F)ccc1NCCc1ccncc1", "inhibition": "2.61%"}, {"smiles": "COc1ccc(-c2cc(C(=O)N3CCN(Cc4ccc5c(c4)OCO5)CC3)on2)cc1OC", "inhibition": "-5.83%"}, {"smiles": "COc1ccc(C2=Nn3c(nnc3-c3ccccc3O)SC2)cc1", "inhibition": "42.8% (active)"}, {"smiles": "CCOc1ccc(CN2CCN(Cc3ccc4cc(F)ccc4n3)CC2CCO)cc1", "note": "(stereo not drawn)", "inhibition": "-9.76%"}, {"smiles": "CCn1c(SCC(=O)Nc2nccs2)nnc1-c1ccco1", "inhibition": "-6.37%"}, {"smiles": "N/C(=N\\OC(=O)Nc1ccc(Cl)c(Cl)c1)c1ncc(C(F)(F)F)cc1Cl", "inhibition": "-18.1%"}, {"smiles": "Cc1ccccc1CSCC(=O)NC(=O)NC(C)(C)C", "inhibition": "11%"}, {"smiles": "O=C(CC1SC(=Nc2ccccc2)N(Cc2ccccn2)C1=O)Nc1cccc(Cl)c1", "note": "(stereo not drawn)", "inhibition": "44.2% (active)"}, {"smiles": "COc1ccc(OCc2nnc3n2N=C(c2ccccc2)C(CC(=O)O)S3)cc1", "note": "(stereo not drawn)", "inhibition": "-9.4%"}, {"smiles": "O=C(Nc1ccc(Br)cn1)c1ccc([N+](=O)[O-])o1", "inhibition": "50.9% (active)"}, {"smiles": "CC(C)C(=O)NCc1cc(-c2ccc(Cl)cc2)no1", "inhibition": "10.8%"}, {"smiles": "O=C(COc1ccccc1)NCCc1nc2ccccc2[nH]1", "inhibition": "-37.8%"}, {"smiles": "COc1ccc(-c2cn3ccc(C)cc3n2)cc1", "inhibition": "-17.1%"}, {"smiles": "CS(=O)(=O)c1ccc2nc(NC(=O)C3C4C=CC(C4)C3C(=O)O)sc2c1", "note": "(stereo not drawn)", "inhibition": "14.8%"}, {"smiles": "Cc1cc(NS(=O)(=O)c2ccc(NC(=O)C(C)Oc3cccc(C)c3C)cc2)nc(C)n1", "note": "(stereo not drawn)", "inhibition": "1.79%"}, {"smiles": "COc1ccccc1C(=O)N(Cc1ccc(C)o1)C1CCS(=O)(=O)C1", "note": "(stereo not drawn)", "inhibition": "-7.17%"}, {"smiles": "Cc1ccc(C(C)C)c(OCCSc2nc3ccccc3n2CC(=O)O)c1", "inhibition": "-6.58%"}, {"smiles": "CCCCc1ccc(NC(=S)N2CCCC(CO)C2)cc1", "note": "(stereo not drawn)", "inhibition": "87.2% (active)"}, {"smiles": "COc1ccccc1NC(=O)C(C)OC(=O)CC1CCCC1", "note": "(stereo not drawn)", "inhibition": "-16.1%"}, {"smiles": "Cc1ccc(S(=O)(=O)N(C)C)cc1NC(=O)C1Cc2ccccc2CN1C(=O)c1ccco1", "note": "(stereo not drawn)", "inhibition": "-7.79%"}, {"smiles": "COc1ccc(C(=O)NC(=S)NNC(=O)CCc2ccccc2)cc1", "inhibition": "18.3%"}, {"smiles": "Cc1cnc(C(=O)OCc2c(C)cc(C(C)(C)C)cc2C)cn1", "inhibition": "-2.67%"}, {"smiles": "CCOC(=O)[C@@H]1[C@H]2COc3ccc(Br)cc3[C@H]2N2C(=O)N(c3ccc(Cl)cc3)C(=O)[C@@]12C", "inhibition": "-8.05%"}, {"smiles": "CC1=C(C(=O)OC(C)(C)C)C(c2ccc(Br)cc2)NC(=O)N1CCCC(=O)O", "note": "(stereo not drawn)", "inhibition": "9.92%"}, {"smiles": "COc1cc(OC)cc(C(=O)Nc2nnc(SCC(=O)NCC3CCCO3)s2)c1", "note": "(stereo not drawn)", "inhibition": "4.36%"}, {"smiles": "NC(=O)COc1ccc(NC(=O)c2ccccc2-c2ccccc2)cc1", "inhibition": "-16.2%"}, {"smiles": "CC(C)NC(=O)C(c1ccc(F)cc1)N(C(=O)CCC(=O)Nc1ccccn1)c1ccccc1F", "note": "(stereo not drawn)", "inhibition": "-8.5%"}, {"smiles": "CC(=O)Cc1nsc(NC(=O)c2ccc(COc3ccc(C)cc3)o2)n1", "inhibition": "-9.97%"}, {"smiles": "COc1ccc2c(c1)C=CC1(O2)N(CCO)c2ccccc2C1(C)C", "note": "(stereo not drawn)", "inhibition": "40.8% (active)"}, {"smiles": "Cc1ccc(-n2c(SCC(=O)NCCC3=CCCCC3)nc3n[nH]c(C)c3c2=N)cc1Cl", "inhibition": "-4.66%"}, {"smiles": "Clc1ccc(-c2cc(-c3ccccn3)on2)c(Cl)c1", "inhibition": "48.1%"}, {"smiles": "CC(C)(C)NC(=O)NC(=O)COC(=O)C1c2ccccc2Oc2ccccc21", "inhibition": "-5.17%"}, {"smiles": "CCn1cc(/C=C(\\NC(=O)c2cc(OC)c(OC)c(OC)c2)C(=O)N2CCN(C)CC2)c2ccccc21", "inhibition": "-5.81%"}, {"smiles": "Cc1ccc(C2SCC(=O)N2c2ccccc2)cc1", "note": "(stereo not drawn)", "inhibition": "23.4%"}, {"smiles": "Cc1nn(-c2ccccc2)c(Cl)c1/C=N/NC(=O)c1nn(C)cc1[N+](=O)[O-]", "inhibition": "31.8%"}, {"smiles": "COc1ccccc1NC(=O)C1CCCN1S(=O)(=O)c1ccc(Cl)cc1", "note": "(stereo not drawn)", "inhibition": "23.6%"}, {"smiles": "COc1ccc(C(=O)N/N=C(\\C)CC(=O)Nc2ccc(Cl)cn2)cc1", "inhibition": "97.1% (active)"}, {"smiles": "COC(=O)C(C)n1cnc2c(nnn2-c2ccc(F)cc2)c1=O", "note": "(stereo not drawn)", "inhibition": "8.93%"}, {"smiles": "COc1ccc(/C=N/N(C)C2=NS(=O)(=O)c3ccccc32)cc1OC", "inhibition": "-11.4%"}]}]}
